Data taken from PubChem BioAssay.
Activity calls are given as the source filed them.

Assays:
[1] = small molecules captured by biotinylated probe aFSTL3 – biochemical, small-molecule microarray, fluorescence 635/667, stem cell growth factor project, primary screen (AID 1064); conditions: higher = more signal;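 further: measures binding of the biotinylated anti-FSTL3 antibody to printed compounds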
[2] = binders from COS7 lysate, DM2A8 probe, primary screen, torsin A project, cell lysate, small-molecule microarray, fluorescence 635/667 (AID 1065); conditions: higher = more signal, COS7 lysate expressing mutant human TOR1A
[3] = small molecules captured by biotinylated probe aFGF2 – biochemical, small-molecule microarray, fluorescence 635/667, stem cell growth factor project, primary screen (AID 1067); conditions: higher = more signal;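 further: measures binding of biotinylated aFGF2 protein to printed compounds on slides; z-score merges feature fluorescence and signal-to-noise across triplicate slides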
[4] = small molecules captured by biotinylated probe aFGF10 – biochemical, small-molecule microarray, fluorescence 635/667, stem cell growth factor project, primary screen (AID 1071); conditions: higher = more signal;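 further: score merges 667 nm spot intensity and signal to noise from triplicate slides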
[5] = molecular target: Neurogenic locus notch homolog protein 2 (Homo sapiens) (UniProt Q04721); assay: small molecules binding Notch2 protein – biochemical, small-molecule microarray, 635 nm fluorescence, stem cell growth factors, primary screen (AID 1073); conditions: higher = more signal
[6] = molecular target: Pro-neuregulin-1, membrane-bound isoform (Homo sapiens) (UniProt Q02297); assay: small molecules binding neuregulin-1 protein – biochemical, small-molecule microarray, fluorescence 635/667, psychiatric disease protein project, primary screen (AID 1075); conditions: NRG1 binding, 635 nm fluorescence, higher = more signal;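 further: score combines 667 nm spot fluorescence with signal to noise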
[7] = test system: Neuregulin-1 EGF-like domain; assay: small molecules binding NRG1 EGF domain – biochemical, small-molecule microarray, 635 nm fluorescence, primary screen (AID 1081); conditions: higher = more signal;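 further: binding of the protein to compounds printed on small-molecule microarray slides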
[8] = FRG1 expression reporter modulators in myotubes – cell-based, C2C12 myotubes, firefly/Renilla luciferase, luminescence, FRG1 inhibition for FSHD, primary screen (AID 1084); conditions: FRG1 promoter luciferase, higher = more signal, called active from +8 up or from −8 down
[9] = small molecules captured by biotinylated probe aFST – biochemical, small-molecule microarray, fluorescence 635/667, stem cell growth factor project, primary screen (AID 1086); conditions: higher = more signal;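 further: score merges 667 nm fluorescence with signal-to-noise of each printed compound spot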
[10] = binders of probe aHhip on microarray, primary screen, stem cell growth factor project, biochemical, small-molecule microarray, fluorescence 635/667 (AID 1087); conditions: higher = more signal;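 further: score merges spot fluorescence at 667nm with spot signal to noise ratio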

Sequence of Neurogenic locus notch homolog protein 2 (Homo sapiens) (Q04721 whole entry, looked up, canonical isoform): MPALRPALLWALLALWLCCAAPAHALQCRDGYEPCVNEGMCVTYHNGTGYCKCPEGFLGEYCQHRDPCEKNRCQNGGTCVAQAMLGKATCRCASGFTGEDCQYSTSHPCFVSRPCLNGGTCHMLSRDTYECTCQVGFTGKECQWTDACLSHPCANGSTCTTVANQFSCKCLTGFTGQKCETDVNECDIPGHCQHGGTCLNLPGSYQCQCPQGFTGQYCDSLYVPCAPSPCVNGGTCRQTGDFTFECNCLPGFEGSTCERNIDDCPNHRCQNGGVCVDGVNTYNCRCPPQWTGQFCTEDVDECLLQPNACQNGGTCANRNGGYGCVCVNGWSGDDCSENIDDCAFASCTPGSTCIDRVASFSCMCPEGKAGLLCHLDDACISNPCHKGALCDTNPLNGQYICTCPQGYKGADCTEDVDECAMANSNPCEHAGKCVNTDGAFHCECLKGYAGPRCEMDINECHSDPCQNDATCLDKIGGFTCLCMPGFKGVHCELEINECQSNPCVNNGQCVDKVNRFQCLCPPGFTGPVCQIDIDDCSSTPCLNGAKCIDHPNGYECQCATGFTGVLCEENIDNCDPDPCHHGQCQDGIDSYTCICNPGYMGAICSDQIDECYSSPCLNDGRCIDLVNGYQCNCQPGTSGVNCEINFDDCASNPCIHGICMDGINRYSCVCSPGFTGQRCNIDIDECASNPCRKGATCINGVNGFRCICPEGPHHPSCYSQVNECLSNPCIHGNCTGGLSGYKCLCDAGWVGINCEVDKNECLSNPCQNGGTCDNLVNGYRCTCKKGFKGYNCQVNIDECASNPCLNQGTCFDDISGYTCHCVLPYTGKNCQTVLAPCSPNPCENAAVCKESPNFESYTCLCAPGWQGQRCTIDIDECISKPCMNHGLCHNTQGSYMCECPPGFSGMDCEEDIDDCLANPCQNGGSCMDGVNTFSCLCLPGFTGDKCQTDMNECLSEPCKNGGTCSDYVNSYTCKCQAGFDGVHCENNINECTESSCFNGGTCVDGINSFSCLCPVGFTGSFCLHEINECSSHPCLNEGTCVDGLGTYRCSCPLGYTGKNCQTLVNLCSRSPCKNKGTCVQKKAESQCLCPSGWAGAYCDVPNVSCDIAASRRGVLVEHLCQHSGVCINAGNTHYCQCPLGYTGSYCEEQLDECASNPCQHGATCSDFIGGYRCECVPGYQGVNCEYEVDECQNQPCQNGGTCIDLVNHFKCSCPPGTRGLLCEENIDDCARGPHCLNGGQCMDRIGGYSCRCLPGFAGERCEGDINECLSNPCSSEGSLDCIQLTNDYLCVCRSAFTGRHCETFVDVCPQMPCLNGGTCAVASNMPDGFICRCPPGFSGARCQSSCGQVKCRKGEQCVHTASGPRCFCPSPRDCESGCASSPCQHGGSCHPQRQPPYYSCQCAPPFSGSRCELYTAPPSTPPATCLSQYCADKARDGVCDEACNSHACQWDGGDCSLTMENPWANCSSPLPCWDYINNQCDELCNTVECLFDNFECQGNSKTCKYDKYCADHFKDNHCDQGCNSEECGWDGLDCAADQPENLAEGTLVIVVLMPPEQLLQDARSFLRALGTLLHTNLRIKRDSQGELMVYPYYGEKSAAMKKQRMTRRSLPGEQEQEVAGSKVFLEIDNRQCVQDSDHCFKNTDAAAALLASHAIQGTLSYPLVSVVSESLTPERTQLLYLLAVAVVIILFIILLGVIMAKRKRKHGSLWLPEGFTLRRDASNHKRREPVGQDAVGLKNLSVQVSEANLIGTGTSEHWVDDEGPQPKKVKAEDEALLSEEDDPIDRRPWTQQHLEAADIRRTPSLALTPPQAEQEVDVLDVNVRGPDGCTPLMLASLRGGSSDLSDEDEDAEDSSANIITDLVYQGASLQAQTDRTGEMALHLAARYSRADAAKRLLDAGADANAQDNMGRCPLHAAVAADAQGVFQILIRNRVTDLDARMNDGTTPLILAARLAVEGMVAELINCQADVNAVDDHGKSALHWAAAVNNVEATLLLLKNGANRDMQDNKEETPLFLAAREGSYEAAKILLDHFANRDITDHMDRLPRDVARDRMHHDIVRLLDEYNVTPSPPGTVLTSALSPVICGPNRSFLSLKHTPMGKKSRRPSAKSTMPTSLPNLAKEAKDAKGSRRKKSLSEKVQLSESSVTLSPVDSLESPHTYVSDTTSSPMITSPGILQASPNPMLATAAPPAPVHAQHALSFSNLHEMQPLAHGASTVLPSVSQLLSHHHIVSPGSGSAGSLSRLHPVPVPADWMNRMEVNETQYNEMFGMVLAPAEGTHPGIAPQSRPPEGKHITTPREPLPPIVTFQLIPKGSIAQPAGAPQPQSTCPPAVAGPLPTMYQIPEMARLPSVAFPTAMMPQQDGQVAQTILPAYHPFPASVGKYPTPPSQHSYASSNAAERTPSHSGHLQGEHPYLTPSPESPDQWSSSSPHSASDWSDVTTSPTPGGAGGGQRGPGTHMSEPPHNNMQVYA
Sequence of Pro-neuregulin-1, membrane-bound isoform (Homo sapiens) (Q02297 whole entry, looked up, the tested form may be a part, canonical isoform): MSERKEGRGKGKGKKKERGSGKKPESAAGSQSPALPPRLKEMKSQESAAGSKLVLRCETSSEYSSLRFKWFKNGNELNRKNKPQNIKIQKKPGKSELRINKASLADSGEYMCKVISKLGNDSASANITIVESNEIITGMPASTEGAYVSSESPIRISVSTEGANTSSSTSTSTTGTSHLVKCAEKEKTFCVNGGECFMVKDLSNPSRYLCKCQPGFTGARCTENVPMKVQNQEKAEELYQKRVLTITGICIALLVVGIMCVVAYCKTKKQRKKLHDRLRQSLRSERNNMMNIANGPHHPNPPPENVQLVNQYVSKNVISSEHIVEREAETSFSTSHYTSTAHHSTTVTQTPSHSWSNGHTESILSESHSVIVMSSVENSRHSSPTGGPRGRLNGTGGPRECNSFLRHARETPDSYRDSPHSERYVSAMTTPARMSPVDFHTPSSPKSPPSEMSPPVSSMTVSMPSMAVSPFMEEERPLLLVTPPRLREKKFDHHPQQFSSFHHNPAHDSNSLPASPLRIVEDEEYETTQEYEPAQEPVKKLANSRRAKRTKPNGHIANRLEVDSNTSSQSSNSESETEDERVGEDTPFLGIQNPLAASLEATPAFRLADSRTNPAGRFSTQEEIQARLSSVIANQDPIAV

Row | SMILES | composite z-score [1] | composite z-score [2] | composite z-score [3] | composite z-score [4] | composite z-score [5] | composite z-score [6] | composite z-score [7] | z-score [8] | composite z-score [9] | composite z-score [10]
1 | N#Cc1ccc(NN2C(C(O)c3ccc(I)cc3)C=CC3C(=O)N(c4ccccc4)C(=O)C32)cc1 (stereo not given) | 0.0909 | -0.0384 | 0.105 | 0.587 | 1.32 | 1.76 | 1.28 | -2.73 (inactive) | 0.857 | 0.0854
2 | COc1ccc([Si](C)(C)[C@@H]2[C@@H](CCO)O[C@]3(C(=O)N(Cc4ccc(NC(=O)[C@H](C)O)cc4)c4ccccc43)[C@H]2C)cc1 | 0.0169 | 0.395 | -0.0606 | 0.585 | 0.684 | 1.05 | 1.19 | -4.16 (inactive) | 0.152 | -0.0618
3 | Cc1ccc(N2C(=O)c3ccccc3[C@](C)(C(=O)O)[C@@H]2c2ccc(CO)cc2)nc1 | 1.5 | -0.461 | -0.224 | -1.1 | -1.52 | 1.91 | -0.402 | 0.744 (inactive) | -0.663 | -0.181
4 | C#CCCCON=C1C[C@@H](O)[C@@H](O)[C@@H]2[C@@H]3C(=O)N(Cc4ccc5c(c4)OCO5)C(=O)[C@@H]3CC[C@H]12 | -0.264 | 0.933 | -0.0533 | 0.716 | 0.624 | 0.662 | 0.695 | 0.523 (inactive) | -0.0042 | -0.342
5 | CO[C@H]1COC(=O)CC=C[C@H](C)[C@@H](OC)COC(=O)[C@H](Cc2ccccc2)NC(=O)CC=C[C@@H]1C | -0.304 | 1.36 | -0.167 | -1.09 | -1.79 | -0.806 | -1.09 | -1.01 (inactive) | -0.463 | 0.0524
6 | O=C1O[C@H](c2ccccc2)[C@H](c2ccccc2)N2[C@H]1[C@@H](C(=O)NC[C@H](O)c1ccccc1)[C@]1(C(=O)Nc3ccc(C#CC4=CCCCC4)cc31)[C@H]2c1ccc(OCCO)cc1 | 0.0854 | 0.21 | -0.0579 | 0.423 | 1.04 | 0.413 | 1.02 | 0.315 (inactive) | 0.681 | 0.136
7 | C#C[C@H](O[Si](C#Cc1ccccc1)(C(C)C)C(C)C)c1ccccc1 | -0.16 | -0.232 | -0.0956 | 0.125 | -0.677 | -0.328 | -0.305 | 1.15 (inactive) | -0.649 | -0.233
8 | COCCOC(=O)N1C(=O)[C@@]2(c3cc(C#CC4=CCCCC4)ccc31)[C@H](C(=O)NC[C@H](O)c1ccccc1)[C@H]1C(=O)O[C@H](c3ccccc3)[C@H](c3ccccc3)N1[C@@H]2c1ccc(OCCO)cc1 | -0.409 | 0.782 | -0.0566 | 0.478 | 1.26 | 1.12 | 1.26 | 0.916 (inactive) | 0.575 | -0.0645
9 | COCCOC(=O)N1C(=O)[C@@]2(c3cc(C#CC4=CCCCC4)ccc31)[C@H](C(=O)NC[C@H](O)c1ccccc1)[C@H]1C(=O)O[C@H](c3ccccc3)[C@H](c3ccccc3)N1[C@@H]2c1ccccc1OCCO | 0.462 | 0.333 | 0.126 | 0.467 | 1.15 | 0.616 | 1.09 | -0.0011 (inactive) | 0.881 | 0.259
10 | COC(=O)C1=CC(c2ccc(CO)cc2)=CC(c2cccs2)N(Cc2cccc(OC(F)(F)F)c2)C=C1C(=O)OC (stereo not given) | -0.0169 | 1.41 | -0.0375 | 0.862 | 1.17 | 2.03 | 1.17 | -0.497 (inactive) | 0.48 | 0.0866
11 | C=CCNC(=O)[C@H]1[C@@H]2C(=O)O[C@@H](c3ccccc3)[C@@H](c3ccccc3)N2[C@@H](c2ccccc2OCCO)[C@]12C(=O)N(C(=O)OCCOC)c1ccc(C#CCC(C(=O)OC)C(=O)OC)cc12 | -0.257 | 0.864 | 0.0556 | 0.408 | 1.34 | 1.47 | 1.22 | -0.678 (inactive) | 0.336 | 0.276
12 | C=C[C@H](OC)[C@@H](OC(=O)Nc1ccc(SC)cc1)c1ccc(O)c(F)c1 | -0.0125 | -0.22 | -0.0493 | 0.2 | 0.474 | 0.756 | 1.03 | 4.46 (inactive) | -0.212 | 0.109
13 | CC(C)C[C@@H]1NC(=O)[C@H](CC(C)C)NC(=O)[C@@]23C(=O)N[C@@H](Cc4ccccc4)C2[C@H](C)[C@@]2(C)O[C@H]2C3/C=C/CC/C=C/CNC1=O (stereo not given in full) | -0.3 | -0.135 | -0.0805 | 0.278 | 0.242 | 0.603 | 1 | -0.298 (inactive) | 0.0226 | -0.201
14 | Cc1ccc(S[C@]2(C(=O)O)CC(=O)N(Cc3ccccc3)[C@@H]2c2ccc(CO)cc2)cc1 | 0.58 | 0.131 | -0.0853 | -1.1 | 0.0203 | -0.33 | 0.736 | -0.579 (inactive) | 0.262 | -0.367
15 | COc1cc2c(cc1OC)CN(C(=O)[C@H]1[C@@H]3C(=O)O[C@@H](c4ccccc4)[C@@H](c4ccccc4)N3[C@@H](c3ccc(O)cc3)[C@]13C(=O)Nc1ccc(C#CC4(O)CCCCCC4)cc13)CC2 | 1.75 | 0.457 | 0.567 | 1.12 | 0.685 | 2.26 | 1.33 | -0.21 (inactive) | 2.53 | 2.29
16 | COCCOC(=O)N1C(=O)[C@@]2(c3cc(C#CCNC(N)=O)ccc31)[C@H](C(=O)N1CCCCCCC1)[C@H]1C(=O)O[C@H](c3ccccc3)[C@H](c3ccccc3)N1[C@@H]2c1ccccc1OCCO | 2.42 | 0.288 | 0.129 | 0.452 | 1.38 | 1.03 | 1.05 | -0.556 (inactive) | 1.29 | 0.851
17 | COc1cc(CO)cc(I)c1O[C@H]1C=C(C(=O)NCCO)C[C@@H](NCCc2c[nH]c3ccccc23)[C@@H]1O | 0.318 | 0.52 | 0.0019 | 1.01 | 0.832 | -0.0224 | 1.01 | -0.389 (inactive) | 0.714 | -0.184
18 | CO[C@H]1COC(=O)[C@H](C)NC(=O)CC=C[C@@H](C)[C@H](NS(=O)(=O)c2ccc(C)cc2)COC(=O)[C@@H](OCc2ccccc2)C=C[C@@H]1C | -0.452 | 0.148 | -0.183 | -0.0799 | -0.563 | -0.157 | -0.477 | -0.0584 (inactive) | -0.234 | -0.0237
19 | C[C@@H]1C=CCC(=O)OC[C@H]2O[C@@H](C=C[C@@H]2O)[C@H](C)C=CCC(=O)OC[C@H]2O[C@H]1C=C[C@@H]2O | -0.663 | 0.919 | -0.113 | 0.526 | 0.16 | -0.0241 | 0.567 | -0.274 (inactive) | 0.0915 | 0.346
20 | Cc1ccc(N2C(=O)c3ccccc3[C@](C)(C(=O)NCC(C)C)[C@@H]2c2ccc(CO)cc2)nc1 | 0.572 | -0.48 | 0.0988 | -0.662 | -1.02 | -1.05 | 1.4 | 0.613 (inactive) | -0.542 | 0.74
21 | CO[C@@H]1COC(=O)[C@H](C)NC(=O)CC=C[C@@H](C)[C@H](NS(=O)(=O)c2ccc(C)cc2)COC(=O)CC=C[C@@H]1C | -0.402 | -0.0613 | -0.0891 | 0.117 | 0.156 | -0.32 | -0.144 | -0.364 (inactive) | -0.181 | -0.388
22 | C[C@H]1COC(=O)[C@H](Cc2ccccc2)NC(=O)[C@@H](C)COC(=O)[C@H](Cc2ccccc2)NC1=O | -0.275 | 0.381 | -0.136 | 0.718 | 0.694 | 0.815 | 1.11 | -1.06 (inactive) | 0.0531 | -0.0994
23 | C=C(COC)/C(=C/C[C@@H](OC(=O)c1ccncc1)c1ccc(OCCO)cc1)c1cc(C(=O)OC)ccc1OC | -0.202 | 0.984 | -0.0775 | 0.702 | 0.864 | 1.44 | 1.2 | -2.14 (inactive) | 0.238 | 0.219
24 | C=CCOC(=O)[C@@H]1[C@H]2C(=O)O[C@H](c3ccccc3)[C@H](c3ccccc3)N2[C@H](c2ccc(OCCOC(=O)[C@H]3C[C@H]4C(=O)N[C@@H](CCCCNC(C)=O)C(=O)N4[C@H]3c3ccc(O)cc3)cc2)[C@@]12C(=O)Nc1ccc(I)cc12 | -0.583 | 0.242 | 0.0435 | 0.536 | 0.5 | 1.24 | 1.17 | 0.46 (inactive) | -0.0007 | 0.158
25 | C[N+](C)(C)CCCC[C@@H]1NC(=O)[C@H]2C[C@@H](C(=O)NCc3ccc(F)cc3)[C@@H](c3cccc(OCCO)c3)N2C1=O | 0.466 | 1.02 | -0.149 | -0.579 | -0.607 | 0.594 | 1.22 | 0.106 (inactive) | 0.231 | 0.0176
26 | CC1CC/C=C\[C@H]2OC34C=CCN(Cn5nnc6ccccc65)C(=O)[C@H]3N(C(C)CO)C(=O)[C@@H]4C2C(=O)O1 (stereo not given in full) | -0.0303 | -1.38 | -0.171 | -0.282 | -0.64 | 1.86 | 0.3 | -0.389 (inactive) | -0.134 | 0.0373
27 | C=CCC(OC(C)=O)[C@@H]1[C@@H](N(Cc2cccc3ccccc23)C(=O)Cc2ccc(F)cc2)c2cc(OCCCO)ccc2N1C(=O)Cc1ccc2ccccc2c1 (stereo not given in full) | -0.154 | 0.154 | -0.0503 | -0.169 | -0.241 | -0.58 | -0.607 | -1.32 (inactive) | -0.299 | -0.167
28 | Cc1ccc(N2C(=O)c3ccccc3[C@@H](C(=O)NCc3ccccc3)[C@@H]2c2ccc(CO)cc2)nc1 | 0.462 | 0.205 | -0.128 | -0.741 | -0.272 | -0.161 | 0.908 | -0.702 (inactive) | 0.174 | 0.0807
